Experimental data published in the supplement of paper PMC10849652.
Of roughly 7,900 targets only a part is listed; those with a hit were picked by preference. About 0.6% of all pairs of compound and target were hits.

Experiments:
Assay in all cases: log2 fold change, soluble protein after heating vs DMSO (PISA); higher = thermal stabilisation; K562 cells, 10 uM, 30 min; active = over 0.2 and 3.5 SD of the protein, either way, in both replicates (recomputed)
[1] = compound: C1=CC=C(C=C1)[C@H](COC2=CC3=C(C=C2)NC(=O)N3)NC(=O)C4=CC=CN(C4=O)CC5=CC(=C(C=C5)F)F
Procedure, shortened: (§1)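 K562 cells at 2×10^6 cells/mL were treated for 30 min with 10 μM compound, and aliquots were heated for 3 min over 48°C-58°C before pooling. Extraction used PBS with 0.5% NP-40 at 4°C, and soluble protein was the supernatant after 21,000xg for 90 min, measured by TMTpro 16plex LC-MS/MS with channel sums equalised. Thermal stability values, relative to control samples and from duplicates, are log2 fold changes.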

[2] = compound: CC1=C(SC2=C1C(=N[C@H](C3=NN=C(N32)C)CC(=O)N)C4=CC=C(C=C4)Cl)C
Procedure, shortened: as §1

[3] = compound: CC1=C2C(=CC=C1)N=C(N(C2=O)C3=CC=CC=C3C)CN4C=NC5=C(N=CN=C54)N
Procedure, shortened: as §1

[4] = compound: Cc1sc2c(c1C)C(c1ccc(Cl)cc1)=N[C@@H](CC(=O)OC(C)(C)C)c1nnc(C)n1-2
Procedure, shortened: as §1

[5] = compound: c1ccc([C@@H]2C[C@H]2NC2CCNCC2)cc1
Procedure, shortened: as §1

Measured: log2 fold change

HMOX2 (UniProt P30519)
inactive: [1] 0.024 | [2] 0.035 | [3] 0.169 | [4] 0.047 | [5] -0.036

IFT74 (UniProt Q96LB3)
inactive: [1] 0.134 | [2] 0.11 | [3] 0.163 | [4] 0.003 | [5] -0.069

FUCA1 (UniProt P04066)
inactive: [1] -0.001 | [2] 0.058 | [3] 0.03 | [4] 0.018 | [5] 0.053

H2AFX (UniProt P16104)
inactive: [1] 0.103 | [2] -0.353 | [3] -0.374 | [4] -0.043 | [5] 0.206

GLS isoform 3 (UniProt O94925)
inactive: [1] -0.077 | [2] 0.204 | [3] 0.024 | [4] -0.168 | [5] 0.067

GSR (UniProt P00390)
inactive: [1] 0.006 | [2] 0.044 | [3] 0.034 | [4] -0.023 | [5] -0.003

FARS2 (UniProt O95363)
inactive: [1] -0.021 | [2] 0.022 | [3] 0.006 | [4] 0.069 | [5] -0.018

GSTM4 (UniProt Q03013)
inactive: [1] 0.064 | [2] 0.063 | [3] -0.114 | [4] -0.027 | [5] 0.03

GLA (UniProt P06280)
inactive: [1] 0.019 | [2] -0.019 | [3] -0.01 | [4] 0.007 | [5] 0.017

GNG5 (UniProt P63218)
inactive: [1] 0.044 | [2] 0.063 | [3] 0.012 | [4] -0.064 | [5] 0.018

GDPD1 (UniProt Q8N9F7)
inactive: [1] -0.054 | [2] 0.003 | [3] 0.057 | [4] -0.024 | [5] 0.034

IFNGR1 (UniProt P15260)
inactive: [1] 0.106 | [2] 0.105 | [3] 0.028 | [4] 0.046 | [5] 0.03

GSK3A (UniProt P49840)
inactive: [1] 0.006 | [2] 0.099 | [3] 0.02 | [4] -0.014 | [5] -0.034

GDE1 (UniProt Q9NZC3)
inactive: [1] -0.019 | [2] 0.037 | [3] 0.025 | [4] -0.078 | [5] -0.055

HNRNPH2 (UniProt P55795)
inactive: [1] -0.096 | [2] -0.037 | [3] 0.097 | [4] -0.035 | [5] -0.003

GALNT2 (UniProt Q10471)
inactive: [1] 0.008 | [2] 0.057 | [3] 0.001 | [4] 0.007 | [5] -0.004

FANCI (UniProt Q9NVI1)
inactive: [1] -0.071 | [2] 0.028 | [3] 0.109 | [4] -0.008 | [5] -0.037

GNB2 (UniProt P62879)
inactive: [1] 0.025 | [2] 0.045 | [3] 0.029 | [4] -0.09 | [5] -0.015

FECH isoform 2 (UniProt P22830)
inactive: [1] 0.008 | [2] 0.03 | [3] 0.023 | [4] -0.07 | [5] -0.08

FKBP3 (UniProt Q00688)
inactive: [1] 0.014 | [2] 0.003 | [3] 0.01 | [4] 0.011 | [5] -0.016

H2AZ1 (UniProt P0C0S5)
inactive: [1] 0.12 | [2] -0.153 | [3] -0.247 | [4] -0.021 | [5] 0.123

HPCAL1 (UniProt P37235)
inactive: [1] 0.007 | [2] -0.011 | [3] 0.047 | [4] -0.011 | [5] 0.032

FBXO42 (UniProt Q6P3S6)
inactive: [1] -0.022 | [2] 0.017 | [3] 0.094 | [4] 0.141 | [5] 0.077

HDGFL2 (UniProt Q7Z4V5)
inactive: [1] -0.043 | [2] 0.007 | [3] -0.03 | [4] -0.012 | [5] 0.065

GCC2 (UniProt Q8IWJ2)
inactive: [1] -0.027 | [2] -0.116 | [3] 0.004 | [4] 0.066 | [5] -0.059

FAT2 (UniProt Q9NYQ8)
active: [2] 0.669
inactive: [1] -0.092 | [3] 0.163 | [4] -0.091 | [5] -0.218

HOMER1 (UniProt Q86YM7)
Sequence of UniProt Q86YM7 (Q86YM7 whole entry, looked up): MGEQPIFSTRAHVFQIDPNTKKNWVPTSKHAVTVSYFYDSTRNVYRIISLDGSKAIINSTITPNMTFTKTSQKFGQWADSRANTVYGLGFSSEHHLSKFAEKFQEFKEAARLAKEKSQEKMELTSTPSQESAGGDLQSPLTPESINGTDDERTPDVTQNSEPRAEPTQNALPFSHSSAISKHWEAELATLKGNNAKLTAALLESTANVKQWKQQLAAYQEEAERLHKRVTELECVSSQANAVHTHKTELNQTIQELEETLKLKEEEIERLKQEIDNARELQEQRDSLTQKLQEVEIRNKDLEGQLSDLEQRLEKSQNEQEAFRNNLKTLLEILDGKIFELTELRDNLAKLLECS
inactive: [1] -0.08 | [2] 0.035 | [3] 0.02 | [4] -0.005 | [5] 0.007

GOPC (UniProt Q9HD26)
inactive: [1] -0.315 | [2] -0.016 | [3] 0.018 | [4] 0.169 | [5] -0.054

GUK1 isoform 2 (UniProt Q16774)
inactive: [1] -0.042 | [2] 0.003 | [3] 0.084 | [4] -0.021 | [5] 0.031

H1FX (UniProt Q92522)
inactive: [1] 0.088 | [2] -0.146 | [3] -0.21 | [4] 0.135 | [5] -0.005

GTF2E2 (UniProt P29084)
inactive: [1] -0.009 | [2] 0.043 | [3] 0.126 | [4] -0.058 | [5] 0.012

GALC (UniProt P54803)
inactive: [1] 0.046 | [2] 0.055 | [3] 0.055 | [4] -0.043 | [5] 0.006

HIKESHI (UniProt Q53FT3)
inactive: [1] 0.014 | [2] 0.12 | [3] 0.149 | [4] -0.091 | [5] -0.027

FBL (UniProt P22087)
inactive: [1] 0.095 | [2] -0.267 | [3] -0.126 | [4] 0.18 | [5] 0.074

GYG1 (UniProt P46976)
inactive: [1] 0.02 | [2] -0.077 | [3] -0.046 | [4] -0.008 | [5] -0.019

FKBP7 (UniProt Q9Y680)
inactive: [1] -0.027 | [2] 0.005 | [3] 0.091 | [4] 0.009 | [5] 0.102

FLNA (UniProt P21333)
inactive: [1] -0.11 | [2] 0.016 | [3] 0.049 | [4] 0.019 | [5] -0.008

HIP1 (UniProt O00291)
inactive: [1] 0.137 | [2] -0.009 | [3] 0.106 | [4] 0.019 | [5] 0.045

HIST2H2BF isoform 2 (UniProt Q5QNW6)
inactive: [1] 0.148 | [2] -0.273 | [3] -0.29 | [4] -0.082 | [5] 0.125

FAT1 (UniProt Q14517)
Sequence of UniProt Q14517 (Q14517 whole entry, looked up): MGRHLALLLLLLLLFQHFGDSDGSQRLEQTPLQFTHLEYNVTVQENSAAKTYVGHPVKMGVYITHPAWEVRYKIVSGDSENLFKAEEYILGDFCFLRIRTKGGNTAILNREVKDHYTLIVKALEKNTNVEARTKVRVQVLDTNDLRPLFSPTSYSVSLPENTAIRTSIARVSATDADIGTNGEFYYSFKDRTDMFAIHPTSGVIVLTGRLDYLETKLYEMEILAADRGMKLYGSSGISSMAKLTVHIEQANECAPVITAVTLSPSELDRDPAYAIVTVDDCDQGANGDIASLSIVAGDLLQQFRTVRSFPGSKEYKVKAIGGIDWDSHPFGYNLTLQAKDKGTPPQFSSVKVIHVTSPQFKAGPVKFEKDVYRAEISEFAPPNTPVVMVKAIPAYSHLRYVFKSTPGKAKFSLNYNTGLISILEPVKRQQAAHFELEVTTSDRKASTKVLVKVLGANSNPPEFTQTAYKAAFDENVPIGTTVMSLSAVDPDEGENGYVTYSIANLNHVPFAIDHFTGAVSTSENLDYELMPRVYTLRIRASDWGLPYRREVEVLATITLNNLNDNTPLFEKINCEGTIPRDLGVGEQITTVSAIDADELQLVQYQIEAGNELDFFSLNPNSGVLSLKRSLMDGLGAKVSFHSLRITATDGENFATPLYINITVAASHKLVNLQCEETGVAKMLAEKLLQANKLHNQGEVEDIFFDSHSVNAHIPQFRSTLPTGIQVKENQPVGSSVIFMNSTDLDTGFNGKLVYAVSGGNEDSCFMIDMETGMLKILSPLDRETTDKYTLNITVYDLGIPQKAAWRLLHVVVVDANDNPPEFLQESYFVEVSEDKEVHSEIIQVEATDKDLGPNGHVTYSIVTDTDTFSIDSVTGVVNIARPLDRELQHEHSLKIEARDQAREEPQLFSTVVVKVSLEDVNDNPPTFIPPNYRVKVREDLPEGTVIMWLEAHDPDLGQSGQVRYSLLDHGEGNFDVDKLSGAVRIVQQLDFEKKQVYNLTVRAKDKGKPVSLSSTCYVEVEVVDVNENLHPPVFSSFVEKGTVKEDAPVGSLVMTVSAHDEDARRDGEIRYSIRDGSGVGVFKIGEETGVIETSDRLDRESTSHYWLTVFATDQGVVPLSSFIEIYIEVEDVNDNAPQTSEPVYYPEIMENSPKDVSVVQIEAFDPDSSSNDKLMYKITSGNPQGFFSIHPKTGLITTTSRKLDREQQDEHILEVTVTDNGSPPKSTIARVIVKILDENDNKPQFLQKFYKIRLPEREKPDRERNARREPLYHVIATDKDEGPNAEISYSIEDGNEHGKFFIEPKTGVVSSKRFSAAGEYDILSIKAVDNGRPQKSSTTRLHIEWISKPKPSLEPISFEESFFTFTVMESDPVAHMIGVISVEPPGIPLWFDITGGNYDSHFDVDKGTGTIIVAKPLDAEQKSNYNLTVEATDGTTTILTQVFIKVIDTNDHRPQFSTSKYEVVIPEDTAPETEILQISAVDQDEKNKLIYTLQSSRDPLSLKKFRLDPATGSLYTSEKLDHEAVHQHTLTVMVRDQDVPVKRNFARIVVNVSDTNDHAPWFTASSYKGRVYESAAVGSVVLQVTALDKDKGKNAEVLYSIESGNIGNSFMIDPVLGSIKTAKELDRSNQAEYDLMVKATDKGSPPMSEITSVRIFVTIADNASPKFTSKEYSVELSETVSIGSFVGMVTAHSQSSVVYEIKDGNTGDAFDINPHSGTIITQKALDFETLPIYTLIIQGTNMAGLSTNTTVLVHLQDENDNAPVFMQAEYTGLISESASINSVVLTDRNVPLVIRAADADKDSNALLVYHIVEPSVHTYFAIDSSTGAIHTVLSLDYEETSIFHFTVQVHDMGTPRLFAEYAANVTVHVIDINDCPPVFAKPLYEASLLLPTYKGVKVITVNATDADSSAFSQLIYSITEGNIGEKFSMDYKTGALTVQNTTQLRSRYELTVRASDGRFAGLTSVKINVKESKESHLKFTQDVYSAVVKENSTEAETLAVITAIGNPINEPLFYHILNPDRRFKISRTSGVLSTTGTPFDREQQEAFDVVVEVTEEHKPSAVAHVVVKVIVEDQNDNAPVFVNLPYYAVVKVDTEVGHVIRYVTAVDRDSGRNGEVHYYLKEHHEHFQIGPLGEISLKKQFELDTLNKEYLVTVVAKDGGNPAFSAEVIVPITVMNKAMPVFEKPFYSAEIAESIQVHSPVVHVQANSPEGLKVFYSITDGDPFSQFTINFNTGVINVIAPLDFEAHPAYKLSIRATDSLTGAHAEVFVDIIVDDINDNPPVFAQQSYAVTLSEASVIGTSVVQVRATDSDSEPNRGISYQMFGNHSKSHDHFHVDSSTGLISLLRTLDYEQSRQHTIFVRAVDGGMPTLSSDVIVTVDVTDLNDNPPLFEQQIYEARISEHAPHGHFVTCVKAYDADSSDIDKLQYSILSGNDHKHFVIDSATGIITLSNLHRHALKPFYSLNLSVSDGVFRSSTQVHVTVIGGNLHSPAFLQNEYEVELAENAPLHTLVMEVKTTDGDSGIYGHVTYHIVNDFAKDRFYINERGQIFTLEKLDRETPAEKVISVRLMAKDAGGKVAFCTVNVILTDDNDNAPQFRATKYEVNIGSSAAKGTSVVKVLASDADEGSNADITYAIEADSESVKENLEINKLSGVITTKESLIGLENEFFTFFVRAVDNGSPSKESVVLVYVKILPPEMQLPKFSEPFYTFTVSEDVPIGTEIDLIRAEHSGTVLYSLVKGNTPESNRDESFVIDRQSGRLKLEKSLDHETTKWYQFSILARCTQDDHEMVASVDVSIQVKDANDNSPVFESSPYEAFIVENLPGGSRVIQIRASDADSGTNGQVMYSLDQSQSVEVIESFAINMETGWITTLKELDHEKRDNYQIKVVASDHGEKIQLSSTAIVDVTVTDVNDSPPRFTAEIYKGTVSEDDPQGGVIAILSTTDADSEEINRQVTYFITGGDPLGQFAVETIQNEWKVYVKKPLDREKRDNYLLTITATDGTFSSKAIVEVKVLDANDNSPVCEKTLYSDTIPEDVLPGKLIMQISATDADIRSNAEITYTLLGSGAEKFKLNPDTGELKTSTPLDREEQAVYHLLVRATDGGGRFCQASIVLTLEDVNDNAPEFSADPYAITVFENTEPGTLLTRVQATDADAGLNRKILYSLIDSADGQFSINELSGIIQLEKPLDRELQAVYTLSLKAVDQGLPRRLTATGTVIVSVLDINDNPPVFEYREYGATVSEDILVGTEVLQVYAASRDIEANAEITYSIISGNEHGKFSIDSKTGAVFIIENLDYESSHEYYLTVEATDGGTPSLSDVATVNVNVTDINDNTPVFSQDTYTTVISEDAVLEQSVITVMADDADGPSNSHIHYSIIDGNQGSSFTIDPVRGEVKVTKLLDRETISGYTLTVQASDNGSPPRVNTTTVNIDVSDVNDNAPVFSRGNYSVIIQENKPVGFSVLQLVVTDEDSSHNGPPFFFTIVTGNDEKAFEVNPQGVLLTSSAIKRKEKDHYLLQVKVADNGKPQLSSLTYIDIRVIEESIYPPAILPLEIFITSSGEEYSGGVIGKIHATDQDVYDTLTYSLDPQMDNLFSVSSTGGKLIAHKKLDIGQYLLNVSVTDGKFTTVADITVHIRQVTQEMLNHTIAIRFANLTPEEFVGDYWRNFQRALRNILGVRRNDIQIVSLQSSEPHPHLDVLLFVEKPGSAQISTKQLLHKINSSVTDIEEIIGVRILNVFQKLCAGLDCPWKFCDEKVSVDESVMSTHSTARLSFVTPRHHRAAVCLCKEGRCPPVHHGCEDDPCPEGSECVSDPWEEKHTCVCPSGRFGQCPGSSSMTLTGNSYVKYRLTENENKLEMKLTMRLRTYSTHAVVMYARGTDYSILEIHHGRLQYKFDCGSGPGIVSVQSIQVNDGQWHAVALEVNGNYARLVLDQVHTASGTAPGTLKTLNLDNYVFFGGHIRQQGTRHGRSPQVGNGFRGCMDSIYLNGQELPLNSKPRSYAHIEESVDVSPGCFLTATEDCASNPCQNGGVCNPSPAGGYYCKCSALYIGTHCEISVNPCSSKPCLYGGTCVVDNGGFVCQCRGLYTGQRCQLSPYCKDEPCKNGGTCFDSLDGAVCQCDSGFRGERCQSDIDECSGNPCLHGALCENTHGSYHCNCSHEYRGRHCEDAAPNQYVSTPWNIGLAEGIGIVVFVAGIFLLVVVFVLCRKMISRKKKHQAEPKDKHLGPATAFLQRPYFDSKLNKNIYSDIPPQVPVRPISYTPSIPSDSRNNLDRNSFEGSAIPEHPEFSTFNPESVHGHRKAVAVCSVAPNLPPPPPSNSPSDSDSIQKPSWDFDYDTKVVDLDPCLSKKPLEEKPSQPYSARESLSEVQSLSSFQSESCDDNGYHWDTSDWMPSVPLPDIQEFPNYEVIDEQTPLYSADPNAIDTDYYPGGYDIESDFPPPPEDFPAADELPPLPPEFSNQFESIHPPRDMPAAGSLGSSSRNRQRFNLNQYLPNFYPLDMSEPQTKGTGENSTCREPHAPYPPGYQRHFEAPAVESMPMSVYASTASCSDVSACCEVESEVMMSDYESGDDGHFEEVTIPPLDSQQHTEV
inactive: [1] -0.059 | [2] -0.038 | [3] 0.126 | [4] -0.071 | [5] 0.155

GSTP1 (UniProt P09211)
inactive: [1] -0.013 | [2] 0.039 | [3] 0.005 | [4] -0.013 | [5] -0.016

IDI1 isoform 2 (UniProt Q13907)
inactive: [1] -0.024 | [2] 0.024 | [3] 0.037 | [4] 0.003 | [5] -0.007

FUCA2 (UniProt Q9BTY2)
inactive: [1] 0.055 | [2] -0.004 | [3] 0.005 | [4] 0.034 | [5] 0.006

GEMIN6 (UniProt Q8WXD5)
inactive: [1] 0.027 | [2] -0.111 | [3] -0.053 | [4] -0.113 | [5] -0.063

FNTA (UniProt P49354)
inactive: [1] -0.009 | [2] -0.024 | [3] 0.02 | [4] 0.04 | [5] -0.009

GOLGA8R (UniProt I6L899)
inactive: [1] 0.106 | [2] 0.211 | [3] 0.326 | [4] 0.043 | [5] -0.003

GALNT11 (UniProt Q8NCW6)
inactive: [1] -0.027 | [2] 0.096 | [3] 0.093 | [4] -0.097 | [5] -0.027

GSTT1 (UniProt P30711)
inactive: [1] 0.032 | [2] 0.121 | [3] 0.165 | [4] -0.146 | [5] 0.026

IFI30 (UniProt P13284)
inactive: [1] -0.066 | [2] 0.01 | [3] -0.06 | [4] 0.004 | [5] 0.048

GNAS (UniProt Q5JWF2)
inactive: [1] 0.016 | [2] -0.008 | [3] 0.045 | [4] -0.038 | [5] 0.013

HDAC1 (UniProt Q13547)
inactive: [1] 0.004 | [2] 0 | [3] -0.004 | [4] 0.03 | [5] 0.154

GTF2E1 (UniProt P29083)
inactive: [1] -0.086 | [2] 0.089 | [3] 0.136 | [4] -0.052 | [5] 0.034

GATD1 (UniProt Q8NB37)
Sequence of UniProt Q8NB37 (Q8NB37 whole entry, looked up): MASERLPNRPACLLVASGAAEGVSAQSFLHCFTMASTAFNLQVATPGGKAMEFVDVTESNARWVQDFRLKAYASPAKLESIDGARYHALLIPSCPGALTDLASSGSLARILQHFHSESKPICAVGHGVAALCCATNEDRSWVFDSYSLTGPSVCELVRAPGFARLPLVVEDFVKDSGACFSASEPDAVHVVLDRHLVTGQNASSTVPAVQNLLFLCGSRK
inactive: [1] -0.038 | [2] 0.043 | [3] 0.019 | [4] 0.019 | [5] 0.007
